High-throughput results: PubChem BioAssay, several laboratories
Hits are enriched below; roughly 1.3% of the tested compounds scored in any of these assays.
GLD-1 RNA inh: GLD-1/TGE RNA complex disruptors, primary screen, biochemical, fluorescence polarization; inhibition, % at 5.96 µM; 0.44% of 320,000 active; AID 2280, 2010; purified GLD-1 + fluorescein TGE RNA; Female germline-specific tumor suppressor gld-1 (Caenorhabditis elegans), Q17339;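 active = percent inhibition above a per-plate cutoff, the plate mean of test compounds plus 3 SD, cut at about 30% in these data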
MEX-5 binding: MEX-5 zinc finger RNA-binding disruptors – biochemical, C. elegans, fluorescence polarization, MLPCN library, primary screen | Zinc finger protein mex-5 (Caenorhabditis elegans), Q9XUB2 | MEX-5/FITC-TCR2 RNA binding; active compounds read low | activity score (negative = inhibition of binding), % at 10 µM | 0.38% of 300,000 active | AID 1832, 2009;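 active = inhibition past about -25% in most replicates, and total fluorescence under double the plate's negative control median, limit read from the data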
MCL1-BIM inh: inhibitors of MCL1 binding to BIM-BH3, primary screen, biochemical, fluorescence polarization. inhibition, % at 10.9 µM. Induced myeloid leukemia cell differentiation protein Mcl-1 (Homo sapiens), Q07820. 0.68% of 320,000 active. GST-MCL1 / FITC-Bim-BH3 fluorescence polarization;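 active = inhibition above the mean inhibition of all tested compounds plus 3 SD, set per campaign, cut at about 40% in these data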;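 also: higher means more loss of mP so more displacement of Bim peptide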
Target sequence (Q07820 whole entry, looked up): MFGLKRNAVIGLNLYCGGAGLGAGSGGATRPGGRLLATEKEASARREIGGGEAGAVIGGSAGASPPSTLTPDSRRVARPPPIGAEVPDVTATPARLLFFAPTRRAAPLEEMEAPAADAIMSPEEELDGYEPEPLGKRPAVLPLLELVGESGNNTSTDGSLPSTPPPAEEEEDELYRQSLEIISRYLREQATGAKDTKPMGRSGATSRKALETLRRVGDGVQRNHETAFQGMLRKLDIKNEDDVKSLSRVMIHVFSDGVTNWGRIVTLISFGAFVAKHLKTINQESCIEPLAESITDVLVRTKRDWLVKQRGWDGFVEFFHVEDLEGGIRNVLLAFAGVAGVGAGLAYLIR
BCLXL inh: inhibitors of human Bcl-xL, primary screen, biochemical, fluorescence polarization, HTS | Bcl-2-like protein 1 (Homo sapiens), Q07817 | GST-Bcl-xL / FITC-Bim BH3 peptide fluorescence polarization | inhibition, % at 10.9 µM | 0.7% of 320,000 active;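 active = inhibition above the mean of all tested compounds plus 3 SD, cutoff set per campaign, cut at about 30% in these data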;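 also: inhibitors lower millipolarization by displacing the labeled peptide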
EBV gp42 inh: Epstein-Barr virus gp42 inhibitors, primary screen, biochemical, uHTS, fluorescence polarization | Fluorescence polarization binding assay, mP read-out | Glycoprotein 42 (Epstein-Barr virus (strain AG876)), Q1HVG2 | 0.42% of 220,000 active | inhibition, % (tested at 21.74 µM) | AID 1085, 2008; in the data active = inhibition above about 50%
Target sequence (Q1HVG2 whole entry, looked up): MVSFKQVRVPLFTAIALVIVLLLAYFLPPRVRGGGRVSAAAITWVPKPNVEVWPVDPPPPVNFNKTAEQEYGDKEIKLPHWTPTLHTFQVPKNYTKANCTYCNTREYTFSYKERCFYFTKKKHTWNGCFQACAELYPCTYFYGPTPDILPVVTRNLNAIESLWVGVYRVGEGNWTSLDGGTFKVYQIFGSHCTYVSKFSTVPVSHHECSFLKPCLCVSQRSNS
Hits are given with their value; - = inactive; ? = inconclusive; . = not tested or not shown.

SMILES	GLD-1 RNA inh	MEX-5 binding	MCL1-BIM inh	BCLXL inh	EBV gp42 inh
Cc1ccc2occ(CN3CCN(c4ccccc4)CC3)c(=O)c2c1	-	-	-	36	-
Cc1ccccc1NC(=O)NC1(C(=O)NCC2CCCO2)CCCCC1 (centres undefined)	-	-	-	-	.
CCN(CC)c1ccc(/C=c2/sc3nnc(-c4ccccc4C)n3c2=O)cc1	-	-63	-	-	172
CCNS(=O)(=O)c1ccc(Br)c(C(=O)OC(C)C(=O)NCC2CCCCC2)c1 (centres undefined)	-	.	-	-	.
Cc1ccn2cc(-c3cccc(NC(=O)C(C)C)c3)nc2c1	-	-	-	-	-
O=C(NCc1cccc(F)c1)c1cccc2c1C(=O)c1ccc(N3CCCC3)cc1S2(=O)=O	55	.	.	.	.
O=C(O)c1ccc2c(c1)S(=O)(=O)c1cc(Cl)ccc1C2=O	-	.	-	-	.
Cn1c(N)c(C(=O)COC(=O)c2cc(-c3ccco3)nc3ccccc23)c(=O)n(Cc2ccccc2)c1=O	-	-	43	-	-
O=C(NNC(=O)c1cnccn1)c1cccc([N+](=O)[O-])c1	-	-61	-	-	-
O=C(O[C@@H]1Cc2c(O)cc(O)cc2O[C@@H]1c1cc(O)c(O)c(O)c1)c1cc(O)c(O)c(O)c1	.	-84	.	.	-
CCN(CC)c1ccc(/C=c2\sc3nnc(-c4ccccc4Cl)n3c2=O)cc1	-	?	-	-	193
COc1cc(NCCCC(C)N)c2ncccc2c1 (centres undefined)	.	-25.8	.	.	-
Oc1oc(-c2ccccc2)nc1C=Nc1cccc2ccccc12	-	-	-	-	75
COc1cccc(OC)c1C(=O)N1CCN(C(=O)c2ccc(-c3ccccc3)cc2)CC1	-	-	-	-	.
O=C(Nc1ccc(C2SCCS2)cc1)c1ccccc1	-	-	-	-	-
CC(C(=O)N(C)C1CCS(=O)(=O)C1)N1C(=O)/C(=C/c2ccc(F)cc2)SC1=S (centres undefined)	-	-	-	-	.
CCN1/C(=C2\SC(=S)N(Cc3ccccc3)C2=O)Sc2ccccc21	-	-25.9	-	-	52.9
O=C(Nc1ccc2c(c1)CCCN2C(=O)c1ccco1)c1cc([N+](=O)[O-])ccc1Cl	-	-	-	-	.
CCOc1cc(CNCCO)cc(Br)c1OCc1cccs1	-	-	-	-	-
O=C(/C=C(\O)c1ccccc1)C(=O)NNC(=O)c1ccccc1[N+](=O)[O-]	-	-48	-	-	.
O=c1[nH]c(Nc2ccccn2)cc2ccccc12	-	-	-	-	.
O=C(NCc1ccc(OC(F)(F)F)cc1)c1cccc2c1C(=O)c1ccc(N3CCCC3)cc1S2(=O)=O	-	.	.	.	.
CCOc1ccc(NC(=O)C(C)Oc2ccccc2C(=O)Nc2ccc(C)c(Cl)c2)cc1 (centres undefined)	-	-	-	-	-
CC(C)OCC(O)CN1CCN(CCN2C(=O)c3cccc4cccc(c34)C2=O)CC1 (centres undefined)	-	-59	-	-	.
Nc1ccc2c(c1)-c1ccccc1S(=O)(=O)N2	-	-41	-	-	-
SMILES	GLD-1 RNA inh	MEX-5 binding	MCL1-BIM inh	BCLXL inh	EBV gp42 inh
COCCNC(=O)CSc1ccc(-c2nc3ccccc3[nH]2)cn1	-	-	-	61	.
CC(C)C(c1nnnn1Cc1ccco1)N1CCN(C2CCCC2)CC1 (centres undefined)	-	-	-	-	-
O=C(NNC(=O)c1ccccc1[N+](=O)[O-])c1cnccn1	-	-65	-	-	-
COc1ccc(NC(=O)c2cc(S(=O)(=O)N3CCCC3)ccc2C)cn1	-	.	42	35	.
Fc1ccccc1/C=N/Nc1ncnc2nc[nH]c12	-	-	-	-	59
CCN(CC)C(=O)Cn1cc(C(=O)C(=O)NCc2ccco2)c2ccccc21	-	-	-	-	-
COC(=O)c1ccccc1NC1=C/C(=N\S(=O)(=O)c2ccc(C(=O)O)cc2)c2ccccc2C1=O	-	-	45	40	.
Oc1ccc(/C=N/Nc2ncnc3nc[nH]c23)cc1	-	-29	-	-	-
CC(=O)Nc1ccc(N=Cc2c(O)c(C(=O)Nc3ccccc3)cc3ccccc23)cc1	-	-	-	-	136
CCOC(=O)c1sc(-c2ccccc2)cc1NC(=O)Nc1ccc([N+](=O)[O-])cc1	-	-	-	-	-
Cn1cccc1/C=C(/C#N)C(N)=S	-	-	-	-	-
CCN(CC)c1ccc(/C=N/NC(=O)c2cccc(S(=O)(=O)Nc3ccccc3OC)c2)cc1	-	-	-	-	-
Cc1cccc(OCC(=O)NNC(=O)C2CCCCC2C(=O)O)c1 (centres undefined)	-	-	-	-	-
Cc1ccn(C(=O)c2ccc(NC(=O)C3CCCCC3)cc2)n1	-	-	-	-	181
O=C(Nc1ccc(-n2cnnn2)cc1)C1CCC1	-	-	-	-	89
O=C(C1=C(O)C(=O)N(c2ncccn2)C1c1ccc(Cl)cc1)c1ccco1 (centres undefined)	-	-	-	-	-
COc1cc(/C=C2\C(C)=C(C#N)c3nc(N)c(C#N)c(C)c32)ccc1OCC(=O)O	-	-	-	34.5	-
COc1ccc(NC(=O)NS(=O)(=O)c2ccc(C)cc2)cn1	.	-50	.	.	.
O=C(Nc1ncc2c(n1)-c1ccccc1CC2)c1ccc(Cl)cc1	-	-	-	-	-
COc1ccc(NC(=S)N(CCc2c(C)[nH]c3ccc(C)cc23)Cc2cccs2)cc1	-	-	-	-	-
NC(=O)c1ccc(N=Nc2c(O)c3ccccc3[nH]c2=O)cc1	-	-	-	-	64.8
O=S1(=O)N(Cc2ccccc2F)CCCN1Cc1c(F)cccc1Cl	-	-	-	-	.
COC(=O)[C@]1(Cc2ccccc2)N[C@H](CN(C)C(=O)Nc2ccc(Cl)cc2)[C@@H]2C(=O)N(C)C(=O)[C@@H]21	-	.	.	.	.
COc1ccc(/C=C2\N=C(SC)N(c3ccccc3OC)C2=O)cc1	-	-	-	-	-
CCN1C(=O)/C(=C2/Sc3ccccc3N2CC)SC1=S	-	-	-	-	.
NC(=O)C1(N2CCCCC2)CCN(Cc2nc(-c3cccs3)no2)CC1	-	-34.6	-	-	-
CCOc1cc2c3c(c1)C(C)=CC(C)(C)N3C(=O)C2=O	-	-	-	-	-
CN1CCN(CCCNC(=O)Nc2ccc([N+](=O)[O-])cc2)CC1	-	-	-	-	.
CC(=O)c1cc2c(cc1NC(=O)CN1Cc3ccccc3C1=O)OCO2	-	-	-	-	.
Cc1ccc(C(=O)OCC(=O)NC2CCCCC2)s1	-	-	-	-	-
